Only some compounds are listed: those with a hit (about 3.6% of all), similar ones and a draw of the others.
HSF1 inhib – HSF1 inhibition. 300,000 compounds, 0.77% hits. activity change, negative = inhibition, % at 7.5 µM (by protocol). NIH3T3-HGL HSE-luciferase, MG132-induced, luminescence 8 h; hits give low values. AID 2098;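 active = more than half of replicate wells show activity change below -50%, luminescence cut by over half; inconclusive = some wells, but at most half, below -50%; inactive = no replicate well below -50%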;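 also: luciferase reports HSF-1 transcriptional activity via heat shock element; 0% = median of DMSO wells and -100% = zero luminescence signal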
LMP1 NFkB inh – inhibitors of Epstein-Barr LMP1-induced NF-kappaB reporter | 350,000 compounds, 0.69% hits | inhibition, % at 12.5 µM | LMP1-induced NF-kappaB luciferase reporter cells, luminescence; in the data active = inhibition above about 41%; inconclusive = no clear call, values can overlap the other calls;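 also: 0% = neutral control wells and 100% = reference inhibitor control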
HSF-1 act – increases HSF-1 driven luciferase reporter signal. activation, % at 9 µM. NIH3T3-HGL HSF-1 luciferase reporter, MG132, 8 h; 100% = twice DMSO control signal. 300,000 compounds, 1.7% hits;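 active = mean replicate activation of at least 50% with a set share of replicates each reaching 50%; inconclusive = only one of those two conditions met; inactive = mean below 50% and too few replicates reaching it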;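 also: 0% = median of the neutral control wells and 100% = twice that signal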
TWEAK Fn14 block – blocks TWEAK-Fn14 interaction in a reporter cell assay; TWEAK-stimulated Fn14 reporter cells, luciferase luminescence, 8 h; inhibition, % at 10 µM; 360,000 compounds, 2% hits; in the data active = inhibition above about 50%
TROY NFkB inh – blocks TROY-dependent signaling in reporter cells; Q293 LMP1-TROYcd NF-kB luciferase reporter, 4 h; inhibition, % at 10 µM; 360,000 compounds, 0.98% hits; AID 1347056;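 active = compounds whose plate-normalised and pattern-corrected inhibition of the luciferase reporter signal at the single screening dose is 50% or more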
LGR2 antag – inhibitors of bursicon-induced Drosophila LGR2 receptor cAMP signaling | HEK293 LGR2, CRE-luciferase, bursicon-stimulated, 4 h | inhibition, % at 9.99 µM | 380,000 compounds, 0.35% hits | AID 720647;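 active = drop in luminescence signal, shown as inhibition above about 50% in the replicate tests, limit read from the data, passing the limit was not always enough; inconclusive = probably only some replicates passing the limit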;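 also: agonist challenge used bursicon conditioned medium at about half maximal strength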
An asterisk follows results filed as active; ? = inconclusive; . = not tested or not shown.

SMILES	HSF1 inhib	LMP1 NFkB inh	HSF-1 act	TWEAK Fn14 block	TROY NFkB inh	LGR2 antag
COc1cc(/C=C/C(=O)OCC(=O)NNC(=O)c2cc(Cl)ccc2OC)ccc1O	.	5	.	-15	-5	-5
COc1ccc(-c2nc(CSCC(=O)NCc3ccco3)c(C)o2)cc1	?	4	-59	69*	30	.
COc1cc(COCC(O)CN2C(C)CCCC2C)cc(OC)c1OC (configuration not stated)	-8	88*	-7	-6	-8	4
CC(C)CN(CC(C)C)c1nc(N)c(C#N)c(CC#N)c1C#N	112	1	132*	34	.	.
O=C(NCC[C@@H]1CC[C@H](NS(=O)(=O)c2cccc(F)c2)[C@H](CO)O1)C1CC1	.	.	.	.	.	25
COc1ccc(NC(=O)N(C)C[C@@H]2Oc3ccc(NC(=O)CCCCCC(=O)Nc4ccccc4N)cc3CC(=O)N([C@@H](C)CO)C[C@@H]2C)cc1	.	.	.	.	.	-11
CC1=NNC(=O)C1CC(=O)N/N=C/c1cccs1 (configuration not stated)	-6	-3	-12	-14	54*	-8
COc1ccc2oc(=Nc3cccc(F)c3)c(C(N)=O)cc2c1	20	-9	31	-10	-73	-49
N#CC1=C(N)N(c2ccc(Oc3ccccc3)cc2)C(=O)C1	-89*	2	-91	88*	.	.
C[C@@H]1CN([C@@H](C)CO)C(=O)Cc2cc(NC(=O)CCN3CCOCC3)ccc2O[C@H]1CN(C)Cc1ccc(Oc2ccccc2)cc1	.	.	.	.	.	7
C[C@@H]1CN([C@@H](C)CO)C(=O)c2cc(NC(=O)CCC(F)(F)F)ccc2O[C@@H]1CN(C)S(=O)(=O)c1ccccc1	.	.	.	.	.	-3
COc1cc(-c2nc3cnccn3c2Nc2ccccc2)ccc1O	24	16	56*	17	-55	-6
CC(C)NC(=O)N(C)C[C@H]1OCCCC[C@@H](C)Oc2ccc(NC(=O)Nc3ccc4c(c3)OCO4)cc2C(=O)N([C@@H](C)CO)C[C@H]1C	.	.	.	.	.	5
CS(=O)(=O)Nc1nc2ccccc2[nH]1	-82*	-1	-86	11	-16	5
O=C(Nc1ccc(C#Cc2ccccc2)cc1)C1CC1	34	-43	82*	-13	-24	.
CO[C@@H]1CN(C)C(=O)c2cc(NC(=O)C3CCOCC3)ccc2OC[C@@H](C)N(Cc2cccnc2)C[C@H]1C	.	.	.	.	.	-5
CNc1c2cccc(C)c2nc2c(C(=O)NCCN(C)C)cccc12	.	91*	.	1	-70	16
Cc1ccc(S(=O)(=O)C2C(=O)N(C)C3(C)CC2c2ccccc2O3)cc1C (configuration not stated)	1	6	5	-13	13	.
O=C(N/N=C/c1ccccc1)c1n[nH]c2c1CCCC2	18	24	41	54*	10	31
COC(=O)Cc1ccc(NC(=O)c2ccc(NC(=O)c3ccco3)cc2)cc1	-11	1	-16	0	-9	-20
O=C(NCCCN1CCC(Cc2ccccc2)CC1)C1CCC(=O)N1C1CCCC1 (configuration not stated)	1	2	2	-10	17	1
CCN(CC)c1ccc2cc(-c3nnc(-c4ccccc4)o3)c(=O)oc2c1	-2	17	20	67*	44	-16
COc1cccc(-c2nnc(-c3ccc(C(F)(F)F)cc3)o2)c1	17	-50	26	-34	-33	.
C[C@H](CO)N1C[C@H](C)[C@H](CN(C)Cc2ccc3c(c2)OCO3)Oc2ccc(NC(=O)C3CC3)cc2C1=O	.	.	.	.	.	-3
COc1ccc(CC(=O)Nc2nc(-c3ccc(F)c(F)c3)cs2)cc1	0	0	9	47	55*	4
SMILES	HSF1 inhib	LMP1 NFkB inh	HSF-1 act	TWEAK Fn14 block	TROY NFkB inh	LGR2 antag
C=CCN1C(=O)NC(c2ccc(OC)cc2)(C(F)(F)F)S/C1=C(\C#N)c1nnc(N2CCOCC2)n1-c1ccccc1 (configuration not stated)	21	5	18	50*	-7	12
COc1ccc(NC(C)=O)cc1NC(C)C(=O)Nc1ccc(F)cc1 (configuration not stated)	0	-14	15	-3	-3	.
Cn1c(/C=N/Nc2nc3ccccc3[nH]2)nc2ccccc21	10	-16	21	-1	-43	-3
C[C@H](CO)N1C[C@H](C)[C@@H](CN(C)C(=O)Nc2cccc3ccccc23)Oc2ccc(NC(=O)NC3CCCCC3)cc2C1=O	.	.	.	.	.	2
O=C(C[C@@H]1CC[C@@H](NC(=O)Nc2ccc3c(c2)OCO3)[C@H](CO)O1)NCc1ccc(F)cc1	.	.	.	.	.	15
O=[N+]([O-])c1cccc(-c2noc(-c3cccs3)n2)c1	43	-59	57*	1	-100	.
Cc1ccc(C(=O)Nc2cccnc2Cl)cc1Cl	20	-2	59*	-16	-48	-59
Cc1cc(Sc2ncnc(N)c2[N+](=O)[O-])ncn1	51	-10	65*	51*	13	.
CC(C)N1C(=O)S/C(=C/c2ccc(Sc3nc4ccccc4[nH]3)o2)C1=O	5	26	16	89*	59*	32
O=C(OCC(=O)c1c[nH]c2ccccc12)c1cccc(S(=O)(=O)N2CCCCCC2)c1	2	-8	23	52*	1	14
CSc1cccc(NC(=O)c2cnn3ccccc23)c1	52	-18	81*	2	-59	-71
Cc1ccc(NC(=O)Cc2cc(C(=O)O)c3ccccc3n2)c(C)c1	0	9	7	52*	43	19
COCC(=O)Nc1ccc2c(c1)OC[C@@H](C)N(C(=O)c1ccccc1)C[C@H](C)[C@H](OC)CN(C)C2=O	.	.	.	.	.	-4
O=c1c(O)c(-c2ccccc2)oc2cc(O)cc(O)c12	.	-10	.	55*	-18	-24
CC(=O)N1CCc2cc(S(=O)(=O)NCCC(=O)Nc3ccc4c(c3)OCCO4)ccc21	2	-21	47	-22	-60	.
Cc1nc(NC(C)C)c2cnn(CCc3ccccc3)c2n1	44	-10	54*	-14	-39	-12
Cc1ccc(S(=O)(=O)NNC(=O)c2cnn(-c3ccc(Cl)cc3)c2C(F)(F)F)cc1	32	9	61*	9	11	-6
O=C(O)c1cccc(S(=O)(=O)N2CCC(n3nnc4cc(C(F)(F)F)ccc43)CC2)c1	39	1	79*	0	-1	-2
CO[C@H]1CN(C)C(=O)c2ccc(NS(=O)(=O)c3cccc(F)c3)cc2OC[C@H](C)N(Cc2cc(F)ccc2F)C[C@@H]1C	.	.	.	.	.	8
COc1ccccc1S(=O)(=O)N[C@@H]1CC[C@H](CC(=O)N2CCCCC2)O[C@@H]1CO	.	.	.	.	.	-4
CC(C)NC(=O)N(C)C[C@@H]1Oc2c(NC(=O)c3cnccn3)cccc2C(=O)N([C@@H](C)CO)C[C@H]1C	.	.	.	.	.	8
Cc1ncc(CN2CCCC(C(=O)Nc3ccc(-c4ccco4)cc3)C2)cn1 (configuration not stated)	-4	-3	3	-12	-6	5

From PubChem BioAssay
